# Screens from PubChem BioAssay.
# hcDAF-12 act: H. contortus DAF-12 activation, primary screen; HEK293 hcDAF-12 lit1-tk-luc reporter, luminescence; 0% DMSO, 100% Δ7-dafachronic acid; 370,000 compounds, 1.4% hits; activation, % at 6.8 µM;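 active means activation above the mean of all tested compounds plus 3 SD, cut at about 5.5% in these data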;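 further: 100% = response to 3 µM Δ7-dafachronic acid high control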
# hgDAF-12 ag: hgDAF-12 agonism, primary luciferase screen | 370,000 compounds, 1.8% hits | HEK293 GAL4-hgDAF12 UAS-luciferase reporter, agonist luminescence; normalized to butyrate control | activation, % at 6.8 µM;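 active means activation above a cutoff set at the mean of all screened compounds plus 3 SD, cut at about 10% in these data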;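 further: 0% = DMSO wells and 100% = sodium butyrate wells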
# DAX1 inh-1: inhibitors of human orphan nuclear receptor DAX1 (NR0B1). P51843. HEK293 Gal4-DAX1 luciferase reporter, luminescence. inhibition, % at 6.75 µM. 340,000 compounds, 0.99% hits. AID 504766;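 active means inhibition above the mean over all tested compounds plus 3 SD, cut at about 4.2% in these data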;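 further: 0% = DAX1-transfected cells with DMSO and 100% = empty-vector control cells with DMSO; inhibition shows as a rise in luminescence from relieved DAX1 repression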
# ssDAF12 agonist: activators of S. stercoralis DAF-12 nuclear receptor. HEK293 ssDAF-12/GRIP1 lit1-tk-luc reporter, luminescence; % of 3 µM dafachronic acid response. activation, % at 6.8 µM. 370,000 compounds, 1% hits. AID 652126;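 active means activation above the mean over all tested compounds plus 3 SD, cut at about 0.9% in these data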;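 further: 0% = DMSO-only wells and 100% = 3 µM delta7-dafachronic acid wells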
# DAX1 inh-2: inhibitors of DAX1 repression of SF-1 activated StAR promoter; HEK293T StAR-luciferase reporter, SF-1/DAX-1 repression relief; inhibition, % at 6.8 µM; 370,000 compounds, 1.1% hits;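 active means inhibition above the mean over all tested compounds plus 3 SD, cut at about 3.6% in these data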;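 further: 0% = DAX-1 cells with DMSO and 100% = cells lacking DAX-1 with DMSO; higher inhibition means more luminescence from relief of DAX-1 repression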
# DAX1 inh confirm: confirmation of human DAX1 (NR0B1) inhibitors | 2,400 compounds, 87% hits | inhibition, % at 6.8 µM | shares compounds with DAX1 inh-2 | HEK293T StAR-promoter luciferase reporter, SF-1/DAX-1 repression | AID 652134;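 active means inhibition above the average of every tested compound plus 3 SD, cut at about 3.8% in these data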;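 further: 0% = DAX-1 cells with DMSO and 100% = no DAX-1 control cells with DMSO; active compounds raise luminescence by relieving repression of the StAR reporter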
# Target sequence (P51843 whole entry, looked up): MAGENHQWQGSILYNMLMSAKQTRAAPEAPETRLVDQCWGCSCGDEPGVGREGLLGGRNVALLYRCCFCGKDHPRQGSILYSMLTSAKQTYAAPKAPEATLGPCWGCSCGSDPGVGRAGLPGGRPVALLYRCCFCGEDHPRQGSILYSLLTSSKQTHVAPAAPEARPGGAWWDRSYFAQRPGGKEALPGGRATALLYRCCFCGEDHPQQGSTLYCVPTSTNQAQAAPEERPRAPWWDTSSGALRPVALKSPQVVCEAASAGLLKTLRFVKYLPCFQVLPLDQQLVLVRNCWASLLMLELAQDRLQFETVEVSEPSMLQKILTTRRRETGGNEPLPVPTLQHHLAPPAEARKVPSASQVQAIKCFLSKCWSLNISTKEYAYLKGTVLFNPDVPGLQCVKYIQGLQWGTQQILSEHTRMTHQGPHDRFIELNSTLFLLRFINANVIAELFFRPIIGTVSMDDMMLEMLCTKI
# SF1 AF2mut Luc: nonselective inhibitor or artifact in SF-1 mutant DAX1 counter-screen | HEK293 StAR-luciferase, SF-1 AF2 mutant, luminescence | 2,400 compounds, 78% hits | inhibition, % at 6.8 µM | AID 652136 | shares compounds with DAX1 inh-2;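 active means inhibition above the mean of all tested compounds plus 3 SD, cut at about 3% in these data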;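 further: 0% = DAX-1 transfected cells with DMSO and 100% = cells without DAX-1 with DMSO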
# LXRb hcDAF ctr: counter-screen for hcDAF-12 agonists: agonists of human LXR-beta; shares compounds with hcDAF-12 act; HEK293 Gal4-LXR tk-luc reporter, luminescence, 24 h; normalized: DMSO 0%, positive control 100%; activation, % at 6.8 µM; 3,400 tested, under 10 active; AID 743027;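 active means mean percent activation of the reporter above a cutoff set as the average over tested compounds plus their standard deviation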
# hcDAF12 conf: confirmation of H. contortus DAF-12 agonists. AID 743032. HEK293 hcDAF-12 lit1-tk-luc reporter, luminescence; % of Δ7-dafachronic acid response. shares compounds with hcDAF-12 act. activation, % at 6.8 µM. 3,400 compounds, 61% hits;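 active means mean activation across triplicate tests above the threshold derived from the earlier primary screen, cut at about 5.5% in these data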;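 further: 0% = DMSO only wells and 100% = 3 µM Δ7-dafachronic acid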
# hgDAF12 conf: hgDAF-12 agonism, confirmation assay | shares compounds with hgDAF-12 ag | HEK293 GAL4-hgDAF12 luciferase reporter, agonist mode; percent of butyrate response | AID 743050 | 3,300 compounds, 80% hits | activation, % at 6.8 µM;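 active means mean activation over triplicate wells above the hit cutoff derived from the earlier primary screen, cut at about 11% in these data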;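 further: 0% = DMSO low control and 100% = 2 mM sodium butyrate high control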
# LXR ag 2: LXR-beta agonism as DAF-12 counter-screen. shares compounds with hgDAF-12 ag. HEK293 Gal4-LXR luciferase reporter, 24 h. activation, % at 6.8 µM. 3,300 tested, under 10 active. AID 743051;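 active means mean activation of the triplicate above a set limit carried over from the primary screen, none filed active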
# The depositor's hits bear a star; . = not tested or not shown. In the library only some 4.1% were active in any assay of this set; here they are far more common.
SMILES,hcDAF-12 act,hgDAF-12 ag,DAX1 inh-1,ssDAF12 agonist,DAX1 inh-2,DAX1 inh confirm,SF1 AF2mut Luc,LXRb hcDAF ctr,hcDAF12 conf,hgDAF12 conf,LXR ag 2
Cc1ccc(NC(=O)c2cc3ccccc3o2)nc1,13.8*,18.9*,0.8,1.5*,16.1*,17.1*,9.9*,1.7,14.1*,19.0*,1.1
CC(C)N1CCCCC(NC(=O)c2ccc(-c3ccccc3)cc2)C1=O (stereo not drawn),-2.4,4.7,.,-1.3,-0.4,.,.,.,.,.,.
CC1Oc2ccccc2C=C1/C=N/Nc1ccc(C(=O)O)cc1 (stereo not drawn),6.9*,14.5*,-1.1,0.9*,6.3*,19.0*,9.3*,1.9,14.8*,14.3*,0.9
Cc1ccc(C(=O)NC2=NCCS2)cc1,2.9,9.4,.,0.1,2.8,.,.,.,.,.,.
COc1cccc(-n2ccnc2SCC(=O)N2CCc3ccccc32)c1,-0.2,-2.1,0.3,-1.5,-0.5,.,.,.,.,.,.
O=C(NN=Cc1ccc2c(c1)CCN2)c1cccs1,9.8*,22.3*,5.6*,1.5*,6.7*,17.2*,7.0*,1.5,5.6*,25.6*,1.1
Cc1ccc2nc(-c3ccc(NC(=O)CN(c4ccccc4C)S(C)(=O)=O)cc3)sc2c1,4.1,15.4*,1.7,1.0*,4.8*,8.0*,5.4*,.,.,20.1*,0.7
CCC(=O)Nc1ccc(OCc2nc3ccccc3s2)cc1,11.0*,19.6*,2.3,2.5*,9.4*,15.0*,7.7*,1.1,10.8*,16.5*,1.0
C[C@H]1/C=C/CC(=O)N[C@@H](c2ccc3ccccc3c2)[C@@H](C)/C=C/CC(=O)N[C@H]1c1ccc2ccccc2c1,-2.5,0.7,.,0.2,-0.7,.,.,.,.,.,.
COc1ccc(CNC(=O)C(=O)c2cn(CC(=O)N3CCOCC3)c3ccccc23)cc1,-0.6,0.8,1.3,-0.2,0.1,.,.,.,.,.,.
Cc1ccsc1C(=O)NN=C1CCCCCC1,9.2*,14.6*,0.6,1.8*,15.1*,4.7*,3.4*,0.0,0.8,12.8*,0.6
Nc1c(-c2ccccc2)cnc2cc(-c3ccccc3)nn12,2.4,22.0*,5.6*,0.9*,6.0*,16.3*,7.7*,.,.,25.8*,1.0
CC(C)Cc1ccc(/C=C/C(=O)N2CCOCC2)cc1,4.0,15.8*,2.8,1.4*,6.0*,9.5*,5.2*,.,.,12.1*,0.6
COc1ccc(C(C(=O)Nc2ccc3c(c2)OCCO3)n2c(=O)c(-c3ccco3)nc3ccccc32)cc1 (stereo not drawn),4.5,3.5,.,0.8,0.2,.,.,.,.,.,.
COc1ccc(C(=O)Nc2ccc(N3CCN(C)CC3)cc2)cc1,1.8,7.9,2.2,0.9,1.6,.,.,.,.,.,.
C/C(=N\Nc1nccnc1Cl)c1ccc(Cl)c(Cl)c1,6.3*,16.7*,2.4,0.6,4.5*,2.8,2.7,.,.,3.3,0.1
COc1cccc(OC)c1C(=O)Nc1cccc(-c2ccc(N3CCOCC3)nn2)c1,1.8,13.9*,3.0,-0.6,5.1*,4.0*,3.4*,.,.,9.7,0.4
COC(=O)C1C(=O)c2c([nH]c(C(=O)OC3CCCC3C)c2C)CC1C (stereo not drawn),0.8,18.2*,3.7,0.6,4.7*,5.5*,3.3*,.,.,10.5*,0.7
COc1ccc(N2C(c3ccsc3)=Cc3cc4c(cc3C2c2c[nH]c3ccccc23)OCO4)cc1 (stereo not drawn),4.8,4.0,.,0.1,-1.8,.,.,.,.,.,.
